# The whole screen tested about 53,000 compounds, of which about 900 (1.7%) showed an effect of 50% or more. The full list was thinned out, with strong results kept by preference.
# Test system: Mycobacterium tuberculosis
# Test: Cornell - Phenotypic assay to identify agents that inhibit growth of Mycobacterium tuberculosis
# Type: functional
# Parameters: scale not given: direction of the effect not stated beside the values
# Settings: 10 mM as filed; unlikely as a test dose
row,SMILES,Percent Effect [%]
1,Cc1nc(CN2CCO[C@@H]3CN(Cc4ccsc4)C[C@@H]3C2)cs1.O=C(O)C(F)(F)F.O=C(O)C(F)(F)F,22.49
2,CN1C(=O)C2(CCN(C(=O)C3CCOCC3)CC2)c2ccccc21,10.41
3,COc1ncc(-c2cc(NC3CCCC3)nc3[nH]ccc23)c(OC)n1,89.73
4,CCC(=O)N1CCC(c2nc(N3CCCCC3)ncc2S(C)(=O)=O)CC1,49.28
5,c1cc(CN2CCCCC2c2ccc(Nc3cnccn3)nc2)ccn1 (stereo not drawn),73.82
6,CCOc1ccc(NC(=O)NCCS(=O)(=O)CC)cc1C,60.38
7,Cc1c(OCC(=O)NCc2ccccc2)c(=O)ccn1C,2.776
8,CC(C)NC(=O)[C@H]1CN(Cc2ccccc2)C[C@@H]1C(=O)c1ccccc1,38.41
9,Cc1cc(NCCNS(C)(=O)=O)nc2cc3c(cc12)CCC3,-25.91
10,Cc1cnn(C2CCCN(C(=O)CCc3cnn(C)c3)C2)c1 (stereo not drawn),-9.516
11,COCC(=O)N1C[C@@H]2OCCN(Cc3c(C)noc3C)[C@@H]2C1,-0.2298
12,Cc1nc(N(C)C)cc(C2(C)CCNCC2)n1,3.518
13,Fc1ccc(OC2CCN(CCn3cncn3)CC2)cc1,21.61
14,CN1CCCCCC1C(=O)NCCCn1ncc2ccccc21 (stereo not drawn),28.62
15,CC(C)c1cc(C(=O)NCC2CCCN(c3ncccn3)C2)n(C)n1 (stereo not drawn),10.83
16,COCC(=O)NC[C@]1(O)CN(Cc2ccc3c(c2)OCCO3)C[C@H]1O,24.95
17,Cc1oc(-c2ccsc2)nc1CC(=O)NCC(C)(C)CN(C)C,3.653
18,Cc1nn(C)c(C)c1-c1ccc(=O)n(C(C)C(=O)NC2CC2)n1 (stereo not drawn),11.69
19,OC1(CNCCc2csc(-c3cccnc3)n2)CCNC1 (stereo not drawn),6.154
20,Cl.NC1CCc2nc(-c3cccnc3)nc(Nc3ccc(F)cc3)c2C1 (stereo not drawn),98.04
21,Cc1cc(-n2cncn2)n2ncnc2n1,64.26
22,CO[C@@H]1CCN(C(=O)c2cc(C)on2)C[C@@H]1Cc1ccccc1,-19.48
23,NC(=O)CN(Cc1ccc(Br)cc1)C(=O)c1ccccn1,-15.26
24,Cc1cc(C)c2[nH]c(=O)c(CN3CCCC(O)(CO)C3)cc2c1 (stereo not drawn),23.96
25,CCCn1cc(-c2cc(-c3c[nH]cn3)c(C#N)c(N)n2)c(C)n1,4.241
26,NC1(c2nc(-c3ccccc3)cc(=O)[nH]2)CCCC1,17.2

row,SMILES,Percent Effect [%]
1,Cc1nc(-n2nc(-c3cccs3)cc2N)[nH]c(=O)c1C,75.1
2,CCN(Cc1nc(Cc2ccccc2)no1)C1CC1,-4.646
3,Cc1nc(C)c(C(=O)N2CCCC2c2nnc3n2CCCCC3)s1 (stereo not drawn),13.16
4,CCO[C@H]1CO[C@@]2(CCN(Cc3ccc4c(c3)OCO4)C2)C1.O=C(O)C(F)(F)F,22.33
5,CCc1c(C)nc(SCc2ccccn2)[nH]c1=O,11.8
6,O=C(CSC1CCc2ccccc2NC1=O)NCCc1ccc(O)cc1 (stereo not drawn),-13.35
7,COc1cc(CC2CC(C(N)=O)=NO2)cc2c1OCO2 (stereo not drawn),13.11
8,COc1cccc(S(=O)(=O)CCN2CCCN(C(C)=O)CC2)c1,16.19
9,CCOc1c(Cl)cccc1NCc1cc(C)on1,15.54
10,O=C(O)c1csc(S(=O)(=O)Nc2c(F)cccc2-n2cccn2)c1,-80.25
11,O=C(Nc1cccc(OCc2ccc(F)cc2)c1)C1COCCO1 (stereo not drawn),107.1
12,COc1ccc(Cl)cc1C(=O)N1C[C@@H](NC(=O)N(C)C)[C@H](C(C)C)C1,-26.21
13,O=C(c1cncs1)N1CCc2[nH]nc(Nc3ccccc3)c2C1,58.68
14,COCCOc1ccc(Cl)c(C(=O)N2CCN(CCO)CC2)n1,-16.9
15,C[C@@H]1CN(C(=O)C2CCS(=O)(=O)CC2)CC[C@@]1(O)C1CCOCC1,26.03
16,CC(C)=CCN1C[C@@H]2CN(C(=O)c3ccc(CO)cc3)C[C@]2(C(=O)O)C1,22.99
17,NC(=O)CN1CC(c2nc(C3CC3)no2)C1.O=C(O)C(=O)O,-1.644
18,CN1C[C@@H](C(=O)NC2CC2)[C@@]2(COc3ccc(F)cc3C2=O)C1,-27.17
19,Cc1cccc(CN2CCC(Cc3ccccc3F)CC2)n1,56.1
20,O=C(COc1coc(CN2CCCCCC2)cc1=O)c1ccccc1,-10.82
21,COc1ccc(CNC(=O)CNc2ccccc2OC)cc1,22.93
22,COCCN(C)C[C@H]1C[C@H](CO)CN(C(=O)c2ccn(C)c(=O)c2)C1,18.02
23,CC(C)N1CC2(CCCN(c3ccnc4ccccc34)C2)CCC1=O (stereo not drawn),17.47
24,O=C(CCn1cc(Cl)cn1)N1CCN(CC2CC2)[C@@H]2CS(=O)(=O)C[C@@H]21,-27.81
25,CCc1ccc(C(COC)NC(=O)c2ccsc2)o1 (stereo not drawn),37.56
26,O=C(NCC(O)c1ccoc1)Nc1cccs1 (stereo not drawn),104.6

row,SMILES,Percent Effect [%]
1,Cc1ccc(CN2CCN(c3ncccc3C(N)=O)CC2CCO)cc1 (stereo not drawn),16.45
2,COC(=O)C(NC(=O)Nc1ccc(C(C)=O)cc1)C(C)C (stereo not drawn),6.824
3,Cc1c(CN2CCc3nc4sccc4c(=O)n3CC2)cnn1C.Cl,51.95
4,CCOc1cccc(COC(=O)c2ccc(F)cn2)n1,26.62
5,Cc1ccc(CN2CCc3onc(C(=O)NC(C)C)c3C2)o1.O=C(O)C(F)(F)F,1.183
6,NC1(c2nc(-c3cccs3)cc(=O)[nH]2)CCCC1,-47.24
7,Cc1ccc(CN(CCCN(C)C)Cc2cnc(N(C)C)nc2)o1.O=C(O)CC(O)(CC(=O)O)C(=O)O,-2.664
8,O=C(CSC1CCCC1)N1CCN(C(=O)C2CC2c2cccs2)CC1 (stereo not drawn),19.24
9,Cc1cnn(CC2CCCN2C(=O)c2ccc3nnc(C)n3c2)c1 (stereo not drawn),107.3
10,CC(=O)Nc1nc(C2CCN(C(C)C)CC2)cs1,-15.97
11,CCCn1cc(-c2ccnc(NC3CCc4ccccc4C3)n2)c(C)n1 (stereo not drawn),8.734
12,CN1[C@@H](C(=O)NCC2CC2)C[C@@H]2CN(Cc3ccco3)C[C@@H]21,11.69
13,O=C(c1ccc(O)c(Cl)c1)N1CCN(c2nccs2)CC1,19.4
14,CC(C)(C)c1cc(NC(=O)CNC2CCc3ncnn3C2)on1 (stereo not drawn),-1.762
15,Cn1nc(CN2CCCC2)c2c1CN(c1cnccn1)CC2.O=C(O)C(F)(F)F.O=C(O)C(F)(F)F,-1.06
16,O=S(=O)(c1ccccc1Cl)N1CCC2(CC1)OCCS2,36.27
17,N#CCCCOc1cccnc1NC(=O)CC1CCCCC1,-14.31
18,Cc1cc(N2CCCC(c3[nH]ncc3Cc3ccccc3)C2)nc(N)n1 (stereo not drawn),13.81
19,CN(C)C(=O)C1CCC2(CCN(C(=O)Nc3ccccc3)CC2)O1 (stereo not drawn),2.965
20,CNC(=O)Cn1ccc2ccc(NC(=O)C(C)C)cc21,6.028
21,CC(C)c1nn(C)c(N(C)C)c1CNC1CCCCNC1=O (stereo not drawn),91.87
22,CC(C)NC(=O)C(C)NC(=O)N1CCN(c2ccc(Cl)cc2)CC1 (stereo not drawn),-27.07
23,O=C(C1CC1)N1CCCC(C2=Nc3ccccc3S(=O)(=O)N2)C1 (stereo not drawn),29.99
24,CCOc1cncc(N2CCCC2c2nnc3n2CCCCC3)n1 (stereo not drawn),14.34
25,CC(N)Cc1ccccc1Sc1ccccc1.O=C(O)/C=C\C(=O)O (stereo not drawn),13.46
26,Cc1cccc(C)c1NC(=O)CC(CN1CCN(C)CC1)C(=O)O (stereo not drawn),68.43

row,SMILES,Percent Effect [%]
1,CC(C)CNc1cc(-c2c[nH]nc2C2CCN(C(=O)C3CC3)C2)ccn1 (stereo not drawn),30.66
2,O=S(=O)(NCCNc1ccc(-n2cccc2)nn1)c1cccs1,107.8
3,O=S(=O)(NC1CCCCC12OCCO2)c1ccc2c(c1)OCCO2 (stereo not drawn),44.93
4,CC(=O)N1CCc2c(nc(N(C)C)nc2N(C)CCC2CCCCO2)C1 (stereo not drawn),-8.037
5,Cc1nc(N)cc(N2CCCC(COc3cccc(F)c3)C2)n1 (stereo not drawn),43.67
6,Cc1ccc(N2C[C@@H]3OCCN(Cc4c(C)noc4C)[C@@H]3C2)nn1,2.66
7,Cn1cc(CNC2CCCOc3c(Cl)cccc32)cn1 (stereo not drawn),11.42
8,CS(=O)(=O)c1ccccc1-n1cc(NC(=O)CC(F)(F)F)cn1,18.55
9,CS(=O)(=O)N1CCN(C(=O)c2cncs2)CC(C(N)=O)C1 (stereo not drawn),53.86
10,Cc1cc(O)cc(=O)n1CCCC(=O)Nc1n[nH]c2ccccc12,81.79
11,COCC1CCN(C(=O)c2cn(Cc3ccccc3C(F)(F)F)nn2)C1 (stereo not drawn),62.81
12,Cc1cnn(C2CCCN(C(=O)c3cc(C)sc3C)C2)c1 (stereo not drawn),1.503
13,CSCCC1c2nc[nH]c2CCN1Cc1ccccc1C#N (stereo not drawn),19.15
14,COc1cc(C(=O)Nc2c(C)noc2C)ccc1C,19.94
15,Cn1ncc(Cl)c1C(=O)N1CCc2nc3sccc3c(=O)n2CC1,-13.36
16,Cn1ccnc1CN1CCCC(Cc2ccnc3ccncc23)CC1.O=CO (stereo not drawn),25.28
17,CCCn1nnc(NCc2cc(Br)cc(Br)c2OC)n1,40.71
18,CCC1c2ccc(C)n2CCN1C(=O)Cn1cnc2sc(C)cc2c1=O (stereo not drawn),27.93
19,CNc1c(NCc2ccco2)c(=O)c1=O,-73.54
20,NC(=O)C1CCN(C(=O)CCSCc2ccc(Cl)c(Cl)c2)CC1,42.57
21,N#Cc1ccc(N2CCC(OCCc3ccccc3)CC2)nc1,51.1
22,O=S(=O)(Cc1ccccc1Cl)N1CCC2(CC1)OCCS2,47.83
23,Cc1cc(N2CCC(CC(N)=O)CC2)nc(-c2ccncc2)n1,23.93
24,CC1(C)CC(N2Cc3nc(N)ncc3C2=O)CC(C)(C)N1,5.443
25,FC1(F)CCN(Cc2cccnc2)CC12CCN(c1ccccn1)C2.O=C(O)C(F)(F)F.O=C(O)C(F)(F)F.O=C(O)C(F)(F)F (stereo not drawn),-7.439

# Reference: ChEMBL document CHEMBL3988442, “University of Dundee, Small-Polar-MMV Screening Library” (2021)
